From PubChem BioAssay (NCI)
The panel holds about 79,000 compounds, 15% with a hit somewhere; the sample as a whole holds those more often. A number with no mark means an inactive call. Active and inactive are the calls of the source. No stated cut-off is given here; in the data, active means growth inhibition above about 70%; inactive means the rest.

Legend:
[1] = NCI Yeast Anticancer Drug Screen. Data for the rad50 strain (AID 155);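 further: 0% = growth of vehicle-only cultures of the same strain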; details: S. cerevisiae rad50 strain growth inhibition; at 50.0 µM; hits give high values
Outline: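 Inhibition values express reduced yeast growth in compound-treated cultures relative to vehicle-treated controls.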

[2] = NCI Yeast Anticancer Drug Screen. Data for the mec2-1 strain (AID 157); details: S. cerevisiae mec2-1 strain, at 50.0 µM, hits give high values
Outline: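 Each compound was tested on mec2-1 yeast, a strain altered in DNA damage repair or cell cycle control. Growth inhibition is reported relative to vehicle.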

[3] = NCI Yeast Anticancer Drug Screen. Data for the sgs1 mgt1 strain (AID 161);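 further: 0% = growth of cultures given vehicle only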; details: S. cerevisiae sgs1 mgt1 strain, at 50.0 µM, hits give high values
Outline: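 Genetically altered yeast, compound exposure, growth inhibition relative to vehicle.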

[4] = NCI Yeast Anticancer Drug Screen. Data for the cln2 rad14 strain (AID 165);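 further: 0% = growth equal to vehicle treated cultures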; details: S. cerevisiae cln2 rad14 strain, at 50.0 µM, hits give high values
Outline: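 Test compounds were added to cln2 rad14 yeast cultures; inhibition of growth was then determined by comparison with vehicle treatment.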

[5] = NCI Yeast Anticancer Drug Screen. Data for the bub3 strain (AID 167); details: S. cerevisiae bub3 mutant strain, at 50.0 µM, hits give high values
Outline: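 Steps: expose the mutant yeast strain to compound; grow alongside vehicle-treated cultures; measure growth; express inhibition against the vehicle cultures.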

[6] = NCI Yeast Anticancer Drug Screen. Data for the mlh1 rad18 strain (AID 175); details: S. cerevisiae mlh1 rad18 strain growth inhibition; at 50.0 µM; hits give high values
Outline: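 Inhibition values reflect reduced growth of mutant yeast versus vehicle-treated controls following compound exposure; the mutations affect DNA damage repair.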

Compound	growth inhibition [1]	growth inhibition [2]	growth inhibition [3]	growth inhibition [4]	growth inhibition [5]	growth inhibition [6]
CC(=O)Nc1ccc(S(=O)(=O)/C(=C/c2ccc(-c3ccc(Br)cc3)o2)c2ccc([N+](=O)[O-])o2)cc1	30%	-7.45%	-12.2%	13.7%	1.1%	-8.05%
COC(=O)c1cc(C(=CCC[C@H]2CC[C@@]3(C)C(CCC4C3CC[C@@]3(C)C4CC[C@@H]3C(C)CCCC(C)C)C2)c2cc(Cl)c(O)c(C(=O)OC)c2)cc(Cl)c1O (stereo partly drawn)	0%	4.1%	-10%	6.6%	5.15%	-18.4%
CC(C)Cc1c(N)nc(NCCCC(N)C(=O)O)[nH]c1=O (stereo not drawn)	13.5%	-16.9%	-3.55%	13.1%	9.8%	11.8%
O=C(c1ccc(-c2ccccc2)cc1)N(C(=O)c1cc(N2CCOCC2)ccn1)c1ccc([N+](=O)[O-])cc1	43%	17.8%	45.8%	22.9%	-5.6%	8.6%
CCCCCCCC/C=C\CCCCCCCC(=O)OCCN(CCOC(=O)CCCCCCC/C=C\CCCCCCCC)C(=O)c1ccccc1	-12.9%	-1.2%	-17.9%	-20.2%	-9.9%	-2.65%
O=C(O)c1ccccc1C(=O)c1ccc(Br)cc1	8.4%	-20.7%	10.8%	14.6%	-3.45%	10.1%
CN(C)N=Nc1ccc(Cl)cc1	-5.15%	21.9%	16.6%	-56.6%	35%	8.3%
Cc1ccc(NC(=O)CCCC(=O)CC(=O)c2ccc(Br)cc2)cc1	-0.4%	-14.9%	-40.4%	-26.2%	-12.2%	-24.6%
O=C(O)C(C(=O)O)C(c1ccccc1)c1ccccc1Br (stereo not drawn)	5.15%	17.1%	28.1%	-184%	23.9%	29.5%
O=c1cc(C(Br)(Br)Br)[nH]c2ccccc12	19.4%	3.25%	9.45%	-5.7%	4.55%	18%
CCC12C=CCN(CCc3c([nH]c4ccccc34)/C=C\1)C2 (stereo not drawn)	-8.95%	-8.75%	-7.25%	-1.6%	6.55%	-15.8%
CN1C(=O)N/C(=C\c2ccc(S(=O)(=O)NN)cc2)C1=O	4.05%	9.6%	24.7%	11.7%	-18.8%	39.2%
N#CC(CCc1ccc([N+](=O)[O-])cc1)(CCc1ccc([N+](=O)[O-])cc1)C(N)=O	38.4%	19.4%	35.9%	-14.2%	24.9%	49.2%
COc1ccc([N+](=O)[O-])c2c(C)cc(=O)[nH]c12	32.1%	19.4%	21.9%	-9.5%	-23.6%	35.7%
C1=Cc2c3c(c4c(c2C1)C=CC4)C=CC3	-1.95%	-8.1%	-1.2%	-2.3%	-1.15%	6.3%
C=COC(=O)C=C	-3.1%	9.15%	-3.2%	-0.2%	13.9%	-9.15%
CCCCCCCCCCCCCCCCC(CCCCCCCCCCCCCCCC)c1ccccc1	35.2%	-0.65%	13.4%	-18.1%	4.05%	18.6%
COC1OC(CO)C(O)C2OCCOCCOC3C(OC)OC(CO)C(O)C3OCCOCCOC12 (stereo not drawn)	-2.65%	-4.4%	5.9%	-7.7%	-0.5%	18.5%
Cc1[nH]c(=O)cc(C(=O)O)c1CN	7.15%	-8.75%	3.7%	-59.2%	-7.25%	-3.45%

Compound	growth inhibition [1]	growth inhibition [2]	growth inhibition [3]	growth inhibition [4]	growth inhibition [5]	growth inhibition [6]
CN(C)CC(CN(C)C)C(=O)/C=C/c1ccc(O)cc1	1.4%	-2.25%	6.05%	6.35%	22.4%	5.5%
N#CCC(=O)N/N=C(\C#N)c1ccccc1	8.65%	1.95%	0.55%	-51.9%	-18.1%	0.75%
COc1ccc(S(=O)(=O)Nc2cccc(C(F)(F)F)c2)cc1	99% (active)	99.7% (active)	99.5% (active)	98.5% (active)	99.3% (active)	99.5% (active)
CCc1cccc(CC)c1NC(=O)CC1SC(N)=NC1=O (stereo not drawn)	-4.45%	-19.2%	-1.95%	9.8%	15.7%	-24.9%
COc1ccc(C2CC(=O)Oc3cc4c(cc32)OCO4)cc1 (stereo not drawn)	-10.2%	-8.05%	-11.2%	-11.6%	-2.2%	-15.9%
CC1(C)C(C(=O)/C=C2\Nc3ccccc3C2(C)C)=Nc2ccccc21	-19.5%	-5.65%	-2.05%	-26.7%	-29.4%	-7.85%
CCCCCCCCSC1=NS(=O)(=O)c2ccccc21	64%	28.6%	44.5%	31.1%	49.2%	31.1%
C/C(N=NC(=S)N1CCC(C)CC1)=C1\C=CC=CN1O	97.3% (active)	91.5% (active)	95.9% (active)	87.2% (active)	48%	98.3% (active)
CC/C=N/Nc1ccc([N+](=O)[O-])cc1[N+](=O)[O-]	15.6%	-9.1%	4.6%	3.3%	1.6%	22.6%
CC(=O)OC1CCC2(C)C(CCC3C2CCC2(C)C(C(C)=O)CCC32)C1 (stereo not drawn)	4.25%	-9.05%	2.35%	-11.9%	10.4%	14.9%
CC1CN=C(c2c(O)ccc3ccccc23)S1 (stereo not drawn)	42.9%	31.5%	79.8% (active)	26.8%	34.4%	61.3%
Cc1nn(-c2nc(-c3ccc(Br)cc3)cs2)c(C)c1C	12.9%	-4.9%	-9.95%	9.6%	5.65%	3.45%
CC(C)(C)NC1=C([N+](=O)[O-])CCCC1	4.25%	6%	-1.05%	-19.6%	11.9%	4.5%
CCC(=O)SCC[N+](C)(C)C	16.1%	-30.8%	0.2%	8.8%	27.6%	4.55%
COc1cccc2c(Cl)c3ccc(Cl)cc3nc12	11.4%	5.25%	0.8%	-39.1%	-18.9%	15.8%
CCCCCCn1c(=O)c(N(C)C)c(C)n(C)c1=O	-36.1%	-3.5%	-9.05%	46%	17.7%	-23.4%
Nc1ccc(/C=C/C(=O)O)cc1	-9.1%	-6%	11.6%	10.8%	2.55%	9.95%
CCCCNc1nc2ccccc2c2c1ncn2CC(C)C	-7.4%	34.5%	14.1%	23.5%	46.5%	30.3%
CCC1CC(=O)NC(=O)NC1=O (stereo not drawn)	-4.6%	30.8%	-3.75%	12.1%	7.2%	6.9%
